Source: publication PMC4336329 (PLoS ONE, 2015)
Out of some 310,000 compounds screened, about 2,200 (0.71%) showed an effect of 50% or more. Effects have a minus sign here. Shown is part of a subset that was picked to be rich in strong results.

biological target: human ether-à-go-go-related gene (hERG) potassium channel (human, UniProt Q12809); assay: primary screen, population patch clamp on CHO cells stably expressing hERG; higher = less effect of the substance
Sequence (Q12809 whole entry, looked up): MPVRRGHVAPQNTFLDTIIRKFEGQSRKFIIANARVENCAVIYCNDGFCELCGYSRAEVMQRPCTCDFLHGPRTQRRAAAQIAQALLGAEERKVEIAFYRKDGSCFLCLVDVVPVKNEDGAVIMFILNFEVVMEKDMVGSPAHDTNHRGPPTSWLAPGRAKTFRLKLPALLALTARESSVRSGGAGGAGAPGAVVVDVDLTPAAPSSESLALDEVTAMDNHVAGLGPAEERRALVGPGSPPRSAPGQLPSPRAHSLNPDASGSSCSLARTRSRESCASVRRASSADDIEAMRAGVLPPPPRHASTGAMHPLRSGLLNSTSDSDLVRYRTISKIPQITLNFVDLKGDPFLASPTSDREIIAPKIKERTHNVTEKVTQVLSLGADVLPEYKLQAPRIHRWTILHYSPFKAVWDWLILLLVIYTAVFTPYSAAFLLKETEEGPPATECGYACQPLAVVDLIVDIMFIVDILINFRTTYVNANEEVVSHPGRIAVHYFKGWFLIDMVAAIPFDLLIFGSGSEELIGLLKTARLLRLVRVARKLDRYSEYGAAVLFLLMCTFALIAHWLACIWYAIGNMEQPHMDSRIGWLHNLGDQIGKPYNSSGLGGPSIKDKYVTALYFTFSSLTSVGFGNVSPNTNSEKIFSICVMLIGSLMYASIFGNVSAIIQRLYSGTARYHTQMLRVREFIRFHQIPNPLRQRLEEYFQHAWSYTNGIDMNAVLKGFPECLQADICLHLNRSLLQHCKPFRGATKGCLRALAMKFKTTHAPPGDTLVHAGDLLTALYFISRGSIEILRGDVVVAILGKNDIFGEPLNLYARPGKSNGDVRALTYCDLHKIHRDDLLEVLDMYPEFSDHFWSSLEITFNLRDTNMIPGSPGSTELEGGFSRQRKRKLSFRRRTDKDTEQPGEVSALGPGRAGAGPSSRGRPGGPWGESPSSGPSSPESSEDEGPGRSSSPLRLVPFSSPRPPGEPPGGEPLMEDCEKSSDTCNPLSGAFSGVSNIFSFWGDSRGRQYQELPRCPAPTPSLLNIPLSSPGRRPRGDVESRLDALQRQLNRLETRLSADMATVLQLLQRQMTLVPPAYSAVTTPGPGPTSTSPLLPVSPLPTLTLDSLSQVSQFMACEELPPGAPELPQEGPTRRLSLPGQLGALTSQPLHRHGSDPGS

| SMILES | hERG current change (%, negative = inhibition) at 1uM [%] |
| --- | --- |
| Cc1ccc(-c2csc(NC(=O)c3ccc(F)cc3)c2C(=O)O)cc1 | 16 |
| Cc1cccn2c(=O)c3cc(C(=O)NCc4ccc(F)cc4)c(=N)n(CC4CCCO4)c3nc12 (stereo not drawn) | -81.8 |
| COCCNS(=O)(=O)c1ccc(C2CNC(=O)C2)cc1 (stereo not drawn) | 11.3 |
| CCCN1CCC(=O)N([C@H](CSc2ccc(OC)cc2)Cc2ccccc2)CC1 | -36.3 |
| COc1ccc(C(=O)NCCCn2ccnc2)cc1[N+](=O)[O-] | 3.98 |
| CCC(NC(=O)OCc1ccccc1)C(=O)Oc1ccc2ccc(=O)oc2c1 (stereo not drawn) | 18.8 |
| COc1ccc(CCNC(=O)c2cc(C)oc2C)cc1 | 10.3 |
| O=C1NC2CCc3nc4ccccc4c(=O)n3C2=Nc2ccccc21 (stereo not drawn) | -6.24 |
| Cc1ccc(C(=O)N/C(=C\c2ccc(C(C)C)cc2)C(=O)NCCCN2CCOCC2)cc1 | -61.4 |
| CCCN1C(=O)c2ccc(C(=O)Nc3ccccc3C(=O)O)cc2C1=O | 18 |
| Fc1ccc(CSc2ccc3nnc(-c4ccccn4)n3n2)cc1 | -92.9 |
| CC1CCCCN1C(=O)c1ccc(COc2ccc([N+](=O)[O-])cc2)o1 (stereo not drawn) | -18.9 |
| COCCSc1nnc(NC(=O)C2CC(=O)N(C3CCCC3)C2)s1 (stereo not drawn) | 16 |
| O=C(NCc1ccco1)C(NS(=O)(=O)c1cccc2nsnc12)c1ccccc1 (stereo not drawn) | 7.81 |
| Cn1cc(CN2CCC(C(=O)Nc3cccc(-c4cccc(F)c4)c3)CC2)cn1 | -37.9 |
| CCCCCCCCCCCCCCCC[N+](C)(C)CCN(Cc1ccc(OC)cc1)c1ncccn1.[Br-] | -61.5 |
| O=C(NCCCn1ccnc1)/C(=C\c1ccc(Br)cc1)NC(=O)c1ccccc1 | -82.1 |
| CC(=O)NNS(=O)(=O)c1ccc(-c2cc(C(F)(F)F)n(C)n2)s1 | 2.67 |
| COc1ccc(Cn2nnnc2C(c2ccc(C)cc2)N2CCN(C3CCCC3)CC2)cc1.Cl (stereo not drawn) | -32.4 |
| CCSC1(SCC)N=C(N)C2(C#N)C(c3ccccc3)NC3=C(CCC3)C12C#N (stereo not drawn) | 14.4 |
| COc1ccc(C)cc1NC(=O)CN1CCN(C/C=C/c2ccccc2)CC1 | -45.2 |
| Cc1ccc(C(=O)COC(=O)c2ccc3c(c2)C(=O)N(c2cccc4ncccc24)C3=O)cc1C | 4.09 |
| CCCNc1nc(C)cc(-c2cc(C(=O)Nc3ccccc3)on2)n1 | 6.25 |

| SMILES | hERG current change (%, negative = inhibition) at 1uM [%] |
| --- | --- |
| CSc1ccc(CN2CCC(CO)(CCOc3ccccc3)CC2)cc1 | -81.2 |
| CCN1C(=O)C(CC(=O)Nc2ccc(Cl)cc2)N(NC(=O)c2ccncc2)C1=S (stereo not drawn) | 12.2 |
| CCOC(=O)c1ccc(S(=O)(=O)N2CCN(CC(O)COc3cccc(C(C)=O)c3)CC2)cc1.O=C(O)C(=O)O (stereo not drawn) | 10 |
| CCSCc1nnc(SCC(=O)c2ccc(OC)cc2)n1C | 2.03 |
| CCCCc1cc(=O)oc2c(C)c(OCC(=O)NCCN3CCOCC3)ccc12 | -77.1 |
| Cl.c1ccc2c(Nc3ccc4c(c3)OCCO4)c3c(nc2c1)CCC3 | -13.9 |
| O=C(CSCc1cccc(CSCC(=O)Nc2ccccc2)n1)Nc1ccccc1 | -59.7 |
| Br.CCCn1c(=N)n(CC(=O)c2ccc(Cl)c(Cl)c2)c2ccccc21 | -17.7 |
| COCCC(=O)N1CCC(Oc2ccc(C(=O)N3C[C@@H]4CCC[C@H]3C4)cc2)CC1 | 5.49 |
| O=C1CC(Nc2ccc(N3CCOCC3)cc2)C(=O)N1c1ccccc1F (stereo not drawn) | 3.19 |
| O=C(CN1CCN(Cc2ccccc2)CC1)NCc1ccc(Cl)cc1 | -13.4 |
| Cc1ccc(C(=O)N/C(=C\c2ccco2)C(=O)NCCN2CCOCC2)cc1 | 5.85 |
| CS(=O)(=O)N1CCN(c2ccccc2NC(=O)c2ccc3c(c2)OCCO3)CC1 | 9.09 |
| COc1ccc(-c2cc(C(=O)N3CCN(c4ccccc4F)CC3)c3ccccc3n2)c(OC)c1 | 4.75 |
| Cn1c(=O)c2c(ncn2CC(=O)N2CCN(c3ccccc3)CC2)n(C)c1=O | 8.13 |
| O=C(CCc1ccccc1)Nc1ccnn1C1CCN(Cc2ccc(OCCO)cc2)CC1 | -9.11 |
| Cc1cccc(C(=O)NC2CC3CCCC(C2)N3S(=O)(=O)c2ccccc2)c1 (stereo not drawn) | -63.4 |
| O=C(O)C(=O)O.OC(COCc1ccc(Cl)cc1)CN1CC=C(c2ccccc2)CC1 (stereo not drawn) | -84.2 |
| COc1ccc(S(=O)(=O)N2CCN(C/C=C/c3ccccc3)CC2)cc1F | 8.5 |
| O=C(CN1CCN(CCC(=O)Nc2ccccc2F)CC1)Nc1ccc(F)cc1 | -78.3 |
| CCCC(=O)Nc1nc2ccc(NC(=O)c3ccccc3F)cc2s1 | 14.1 |
| COc1ccc(S(=O)(=O)N2CCC(Nc3ccccc3Cl)CC2)cc1 | 28.1 |
